Giardia FBPA inh: inhibitors of Giardia lamblia fructose-1,6-bisphosphate aldolase; purified Giardia FBPA; Potency, µM (top dose mostly 59.6 µM), hits mostly inhibitors; actives 0.71% (n = 290,000); note: nearly all actives have a fitted effect of over 55% in size
Target sequence (A8B2U2 whole entry, looked up): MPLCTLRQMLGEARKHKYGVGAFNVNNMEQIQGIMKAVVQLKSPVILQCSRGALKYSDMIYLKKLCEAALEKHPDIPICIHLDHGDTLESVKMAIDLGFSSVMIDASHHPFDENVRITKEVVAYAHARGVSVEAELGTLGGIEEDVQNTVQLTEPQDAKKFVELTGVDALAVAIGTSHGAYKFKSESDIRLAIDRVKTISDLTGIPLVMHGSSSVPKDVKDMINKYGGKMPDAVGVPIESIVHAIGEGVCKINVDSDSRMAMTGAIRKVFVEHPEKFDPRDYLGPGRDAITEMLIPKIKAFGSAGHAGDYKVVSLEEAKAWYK
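Giardia FBPA (40 nM reagent) was preincubated 10 min at RT with compound (up to 57.5 uM final), then substrate plus GAPDH/TPI/NAD/arsenate coupling system with diaphorase/resazurin was added; resorufin fluorescence (525/598 nm) was read after 20 min.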
Pf growth 96h: P. falciparum growth inhibition at 96 hours. Potency, µM (highest dose often 28.7 µM), hits mostly inhibitors. AID 504834. P. falciparum luciferase reporter growth, 96 h. actives 6.9% (n = 320,000)
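Infected RBCs, 2% Hct / 0.05% parasitemia final; luciferase-reporter P. falciparum; cpd 96 h, 37 C, 5% CO2; luciferase detection reagent; luminescence.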
Sm TGR inh: inhibitors of Schistosoma mansoni thioredoxin glutathione reductase; Q962Y6; purified TGR, DTNB reduction, TNB absorbance 405 nm; Potency, µM (top dose mostly 114 µM), most hits filed as inhibitors; actives 3% (n = 360,000); AID 485364; note: nearly all actives have a fitted effect of over 60% in size
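Kinetic colorimetric format: TGR-catalysed, NADPH-driven DTNB reduction monitored via TNB absorbance. Enzyme dispensed at 20 nM; compound exposure 15 min at room temperature before reaction start.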
Pf growth 48h: inhibits P. falciparum growth in the first generation, 48 h; P. falciparum luciferase growth in erythrocytes, 48 h; Potency, µM (doses to about 28.7 µM), most hits filed as inhibitors; actives 5.9% (n = 310,000)
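Growth was read as firefly luciferase luminescence after a 48 h, 37 C, 5% CO2 exposure of compounds to reporter-bearing P. falciparum cultures (0.1% parasitemia, 2% hematocrit final) in Albumax-supplemented RPMI 1640.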
HCMV antiviral: blocks human cytomegalovirus replication. AID 1259415. actives 4.5% (n = 410,000). HFF cells, HCMV-luciferase reporter, 72 h; stronger effect = lower value. activity change, negative = inhibition, % at 57.5 µM; in the data active = activity change below about -60%; inconclusive = no clear call, values can overlap the other calls; inactive = above about -39%
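After 16 h attachment at 37C, HFF cells received test compound and HCMV-luciferase (1 PFU/cell); reporter luminescence read 72 h later, data normalized against buffer-only and known inhibitor Salinomycin.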
Of the large screens only hits and unclear results are named; the others gave an inactive call. Compounds with a hit are over-represented: about 14% of the library has one in this group of screens. Unless noted, calls come from the whole dose curve; as a rule, active = well fitted curve in the direction sought with a large enough effect; inconclusive = small, poorly fitted or top-dose-only effect, or another doubt; inactive = no such curve, though single readings can be large; an effect the other way counts as inactive or inconclusive.

O=C(NCc1ccccc1)C12CN(Cc3ccccc3)CC1C(c1cccc([N+](=O)[O-])c1)=NO2 (centres undefined)	Pf growth 48h inconclusive
CC(C)=C1SC(N2CCN(c3ccc(Cl)cc3)CC2)=NC1=O	Sm TGR inh inconclusive, HCMV antiviral -75
Cc1ccc(CN(C)C(=O)c2ccccc2NC(=O)c2ccccc2)o1	Pf growth 96h inconclusive, Sm TGR inh 39.8µM, Pf growth 48h inconclusive (no result: Giardia FBPA inh)
O=C(CSc1ncnc2c1nnn2Cc1ccccc1F)NCC1CCCO1 (centres undefined)	Pf growth 96h inconclusive, Pf growth 48h 14.7µM, HCMV antiviral inconclusive
O=C(NNc1nc2ccccc2s1)c1ccccc1F	HCMV antiviral -67
Cc1ccc(C(=O)NC(=S)/C=C2\N(C)c3ccccc3C2(C)C)cc1	Pf growth 96h inconclusive, HCMV antiviral -68
CN1CCN(c2nnc(-c3ccc(F)cc3)c3ccccc23)CC1	Pf growth 48h inconclusive
COc1ccccc1OCC(=O)NCc1ccco1	none
CCN(C(C)=O)c1cnc(C=NNC(N)=S)c2ccccc12	HCMV antiviral -96.7 (no result: Giardia FBPA inh, Pf growth 96h, Sm TGR inh, Pf growth 48h)
Nc1c(C(=O)CSc2nc3ccccc3o2)c(=O)[nH]c(=O)n1C1CC1	HCMV antiviral active (no result: Giardia FBPA inh)
COC(C[C@H](O)CC(=O)[C@H](C)OCc1ccccc1)OC	Sm TGR inh 45µM
O=S(=O)(c1cccc2nsnc12)N1CCCC1	none
C#C[C@@]1(O)CCC2C3CCc4cc(O)ccc4C3CC[C@@]21C (some centres undefined)	none (no result: Pf growth 96h, Sm TGR inh, Pf growth 48h, HCMV antiviral)
Cc1ccccc1-c1cnc2c(c1)C(=O)N([C@@H](C)CO)C[C@@H](C)[C@H](CN(C)Cc1ccccc1F)O2	none (no result: Giardia FBPA inh, Pf growth 96h, Sm TGR inh, Pf growth 48h)
CC(C)(C)NC(=O)C(c1ccccc1)n1c(-c2ccccc2Br)nc2ccccc21 (centres undefined)	none (no result: Giardia FBPA inh, Pf growth 96h, Sm TGR inh, Pf growth 48h)
Cc1ccc(NC(=O)COc2ccccc2C(N)=O)cc1S(=O)(=O)N1CCCCCC1	Pf growth 96h 4.7µM, Pf growth 48h inconclusive, HCMV antiviral -91 (no result: Giardia FBPA inh)
O=C(C1CCCN(S(=O)(=O)c2cccc3nsnc23)C1)N1CC=C(c2ccccc2)CC1 (centres undefined)	Pf growth 48h inconclusive, HCMV antiviral -61.4
CC1=NN(c2nc(-c3ccc(C)cc3)cs2)C(=O)C1N=Nc1ccccc1O (centres undefined)	Pf growth 48h inconclusive, HCMV antiviral -102
COc1ccc(-c2oc3ccc(N4CCOCC4)cc3c2/C=C/c2ccc(OC)c(OC)c2)cc1	Pf growth 96h 12µM, Pf growth 48h inconclusive
Cc1cccc(CNC(=O)c2cc(S(=O)(=O)N3CCOCC3)cn2C)c1	none
Cc1ccc(NC(=O)NNC(=O)c2ccc3c(c2)NC(=O)C(C)(C)O3)cc1	none
CCS(=O)(=O)c1nc(S(=O)(=O)c2ccc(Cl)cc2)c(N2CCc3ccccc3C2)s1	Pf growth 96h 2.9µM, Sm TGR inh inconclusive, Pf growth 48h 9.3µM, HCMV antiviral -73
CN1CCc2c(sc(NC(=O)c3ccc([N+](=O)[O-])o3)c2C(N)=O)C1	Pf growth 96h inconclusive, Sm TGR inh inconclusive, Pf growth 48h inconclusive, HCMV antiviral -104 (no result: Giardia FBPA inh)
Cc1ccc(NC(=S)NCCc2c[nH]c3ccccc23)c(C)c1	Pf growth 96h inconclusive, Pf growth 48h inconclusive, HCMV antiviral -90
NC(=O)C1CCN(C(=O)c2cc(-c3ccc(Cl)cc3)nc3ccccc23)CC1	none (no result: Giardia FBPA inh, Pf growth 96h, Sm TGR inh, Pf growth 48h)
CCC(CC)C(=O)N(C)c1c(C)nc2c(OCc3ccc(Cl)cc3Cl)cccn12	none (no result: Giardia FBPA inh, Pf growth 96h, Sm TGR inh, Pf growth 48h)
COc1ccc(CN2C(=O)c3ccccc3C2C(=O)NC2CCCCCC2)c(OC)c1 (centres undefined)	Pf growth 96h inconclusive, Pf growth 48h inconclusive
CS(=O)(=O)c1ccc(Cl)c(NC(=O)CSc2nncn2-c2ccccc2)c1	none (no result: Giardia FBPA inh)
COc1cccc(CNCc2ccco2)c1O	Pf growth 96h 12µM
CCOc1ccc(N(CC(=O)NC2CCCCC2)C(=O)Cn2nnc(-c3ccc(C)o3)n2)cc1	none
Cc1ccccc1NC(=S)NCc1cccs1	none (no result: Pf growth 96h)
CC(=O)N1c2ccc(S(=O)(=O)N3CCCC3C(=O)Nc3cccc(F)c3)cc2CC1C (centres undefined)	Pf growth 96h inconclusive, Pf growth 48h inconclusive
COc1ccccc1NC(=O)COC(=O)c1ccc(S(=O)(=O)NCc2ccco2)cc1	Sm TGR inh inconclusive
CC(=O)C1CN(S(=O)(=O)c2ccc(C)cc2)C(c2ccccc2)CC1C (centres undefined)	HCMV antiviral -60 (no result: Giardia FBPA inh, Pf growth 96h, Sm TGR inh, Pf growth 48h)
COc1ccc(COCC(O)CN2CCC(CN3C(=O)c4cccc5cccc(c45)C3=O)CC2)cc1OC (centres undefined)	Pf growth 96h 11.7µM, Pf growth 48h inconclusive
O=c1c(-c2ccc(Cl)cc2)nc2cnc(N3CCOCC3)nc2n1-c1ccccc1	none (no result: Pf growth 96h, Sm TGR inh, Pf growth 48h, HCMV antiviral)
CN(CCCCCCCCC(=O)/C=N/O)Cc1ccccc1	Pf growth 96h 2.6µM (no result: Pf growth 48h)
COc1ccc(-c2cnc(OC(C)(C)C)nc2OC(C)(C)C)cc1OC	Pf growth 48h 10µM (no result: Pf growth 96h)
C=CCn1c2ccccc2c(=O)c2cc(C#Cc3ccccn3)ccc21	Pf growth 96h 2.1µM, Sm TGR inh inconclusive, Pf growth 48h inconclusive, HCMV antiviral inconclusive (no result: Giardia FBPA inh)
CC(=O)Nc1cc2c3c(c1)CC(=O)N3CCC2	none
CCn1c(C)nc2cc(C(=O)NNC(=O)CCC3CCCCC3)ccc21	none (no result: HCMV antiviral)
C[C@H]1c2cccc(O)c2C(O)=C2C(=O)[C@]3(O)C(O)=C(C(N)=O)C(=O)[C@@H](N(C)C)C3[C@@H](O)C21 (some centres undefined)	Pf growth 96h 0.415µM, Pf growth 48h 3.7µM (no result: Giardia FBPA inh)
Cc1cc(C)c2c(N)c3cccc(C)c3nc2n1	Pf growth 96h 6.6µM, Pf growth 48h 4.1µM, HCMV antiviral -99
CCc1cc(C(=O)OC)c(NC(=O)CSc2nccn2C)s1	Pf growth 96h inconclusive (no result: Giardia FBPA inh)
O=C(Nc1cccc(-c2cccc(F)c2)c1)C1CCN(Cc2ccc(CO)o2)CC1	none
O=C(CNC(=S)N(Cc1ccccc1F)C1CCCCC1)NCC1CCCO1 (centres undefined)	Pf growth 48h inconclusive, HCMV antiviral -61.1
Cc1ccc(CN2CC(C(=O)Nc3nnc(SCc4c(Cl)cccc4Cl)s3)CC2=O)cc1 (centres undefined)	Pf growth 96h inconclusive
CCCN(CCC)CCCNC(=O)Cn1ncc2c3ccccc3n(Cc3ccccc3F)c2c1=O	none (no result: Giardia FBPA inh, Pf growth 96h, Pf growth 48h)
CCOC(=O)c1c(C)oc2c1cc(O)c1ccccc12	none
COC(=O)[C@@]1(Cc2ccccc2)[C@H]2c3cc(C(=O)N(C)C)n(Cc4ccc(OC)c(OC)c4)c3C[C@H]2CN1C(=O)c1ccccc1	none (no result: Pf growth 96h, Sm TGR inh, Pf growth 48h, HCMV antiviral)
